A short description of assay [1]: optical density shifts of acrAB sulA E. coli – strain DRC41, OD650, 48 h, E. coli filamentation inducer project, primary screen (AID 1152).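 Further: E. coli MC1000 strain DRC41 lacking acrAB efflux pump and sulA.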 The note with it: higher = more signal, called active from +8 up or from −8 down.
Assay [2] in a line: probe aLefty1 binding on compound microarray – biochemical, small-molecule microarray, 635/667 nm fluorescence, primary screen (AID 1153).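 Further: score merges spot fluorescence with signal-to-noise ratio from the scanned slide images.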 The note with it: higher = more signal.
Assay [3] can be described thus: plasmodial surface anion channel blockers, osmotic lysis – cell-based, P. falciparum Indochina, OD700, 1 h, primary screen (AID 1154). The note with it: P. falciparum Indochina infected RBC osmotic lysis, higher = more signal, called active from +8 up or from −8 down.
Assay [4] is described as follows: plasmodial surface anion channel blockers, osmotic lysis – cell-based, P. falciparum Indochina, OD700, 2 h, primary screen (AID 1155).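 Further: lysis reports solute entry through the parasite surface anion channel PSAC.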 The note with it: P. falciparum Indochina infected erythrocytes, higher = more signal, called active from +8 up or from −8 down.
Assay [5] is described as follows: changes in parasitized red cell lysis, either direction – P. falciparum Indochina, OD700, 3 h, PSAC antagonist project, primary screen (AID 1156). The settings on record: P. falciparum-infected erythrocytes, osmotic lysis, higher = more signal, called active from +8 up or from −8 down.
The nature of assay [6]: plasmodial surface anion channel blockers, osmotic lysis – cell-based, P. falciparum Indochina, OD700, 18 h, primary screen (AID 1157). The settings on record: P. falciparum Indochina infected erythrocytes, osmotic lysis OD700, 18 h; higher = more signal, called active from +8 up or from −8 down.
Assay [7] in a line: S6 kinase pathway phospho-S6 level changes – cell-based, A549, cytoblot, luminescence, serum-stimulated, primary screen (AID 1158).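 Further: serum-stimulated A549 lung adenocarcinoma cells; signal is phosphorylated S6 detected by cytoblot immunostaining with HRP secondary.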 The settings on record: 5 h, higher = more signal.
The target in assay [8] is NADPH oxidase 2 (Homo sapiens) (UniProt P04839). As to the kind of experiment: compounds shifting NOX2 Amplex Red fluorescence – cell-based, HEK293-NOX2, PMA-stimulated, NOX inhibitor project, primary screen (AID 1159). Further: test concentration not given here. The settings on record: 45 min, higher = more signal, called active from +8 up or from −8 down.
Assay [9] deals with NADPH oxidase 4 (Homo sapiens) (UniProt Q9NPH5). In words: compounds shifting NOX4 Amplex Red fluorescence – cell-based, HEK293-NOX4, tetracycline-induced, NOX inhibitor project, primary screen (AID 1160). The note with it: HEK293-NOX4, Amplex Red H2O2 fluorescence, 45 min; higher = more signal, called active from +8 up or from −8 down.
Assay [10] addresses NADPH oxidase 5 (Homo sapiens) (UniProt Q96PH1). As to the kind of experiment: compounds shifting NOX5 Amplex Red fluorescence – cell-based, HEK293-NOX5, NOX inhibitor project, primary screen (AID 1161). The note with it: HEK293-NOX5, ionomycin, 45 min, higher = more signal.

Data on nine compounds can be found in PubChem BioAssay.

Molecules are shown by their SMILES. Several values for one entry are separate records, joined by “and”; a condition that tells them apart may be missing. Equal values may be shown once. Activity calls are given as the source filed them.

NADPH oxidase 4 (Homo sapiens), sequence (Q9NPH5 whole entry, looked up): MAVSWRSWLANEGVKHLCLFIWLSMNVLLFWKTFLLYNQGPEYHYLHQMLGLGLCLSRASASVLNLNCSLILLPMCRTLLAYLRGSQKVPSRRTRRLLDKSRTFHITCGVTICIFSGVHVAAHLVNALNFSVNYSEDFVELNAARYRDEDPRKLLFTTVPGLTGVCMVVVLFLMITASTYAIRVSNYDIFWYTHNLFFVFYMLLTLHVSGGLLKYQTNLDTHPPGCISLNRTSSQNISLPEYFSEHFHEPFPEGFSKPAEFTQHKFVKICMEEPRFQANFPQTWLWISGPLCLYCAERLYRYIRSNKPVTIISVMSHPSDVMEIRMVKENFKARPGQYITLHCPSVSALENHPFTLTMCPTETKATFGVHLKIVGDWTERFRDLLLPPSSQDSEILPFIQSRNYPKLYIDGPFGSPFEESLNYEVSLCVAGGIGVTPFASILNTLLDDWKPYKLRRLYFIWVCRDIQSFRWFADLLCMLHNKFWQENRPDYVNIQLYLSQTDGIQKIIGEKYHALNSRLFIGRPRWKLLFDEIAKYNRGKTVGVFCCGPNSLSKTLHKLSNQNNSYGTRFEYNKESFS
NADPH oxidase 5 (Homo sapiens), sequence (Q96PH1 whole entry, looked up): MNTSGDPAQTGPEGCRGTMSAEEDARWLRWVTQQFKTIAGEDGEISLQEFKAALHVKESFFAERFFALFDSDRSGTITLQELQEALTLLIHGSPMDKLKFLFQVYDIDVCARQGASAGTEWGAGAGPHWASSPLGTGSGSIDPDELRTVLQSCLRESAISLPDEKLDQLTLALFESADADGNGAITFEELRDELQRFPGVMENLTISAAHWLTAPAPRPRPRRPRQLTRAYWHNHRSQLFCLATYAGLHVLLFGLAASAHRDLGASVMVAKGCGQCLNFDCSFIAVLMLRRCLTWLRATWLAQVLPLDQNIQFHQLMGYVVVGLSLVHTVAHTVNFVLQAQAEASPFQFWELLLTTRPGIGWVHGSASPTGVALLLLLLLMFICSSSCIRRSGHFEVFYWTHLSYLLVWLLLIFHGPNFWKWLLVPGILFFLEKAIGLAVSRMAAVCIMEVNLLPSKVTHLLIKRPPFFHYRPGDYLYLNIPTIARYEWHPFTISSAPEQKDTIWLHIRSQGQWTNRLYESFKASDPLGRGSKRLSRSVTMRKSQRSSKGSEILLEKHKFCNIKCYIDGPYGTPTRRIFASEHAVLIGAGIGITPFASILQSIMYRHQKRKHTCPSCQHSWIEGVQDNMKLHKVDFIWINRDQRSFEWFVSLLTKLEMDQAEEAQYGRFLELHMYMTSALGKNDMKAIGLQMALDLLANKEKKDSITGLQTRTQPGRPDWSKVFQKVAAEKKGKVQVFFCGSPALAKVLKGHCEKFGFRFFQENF
NADPH oxidase 2 (Homo sapiens), sequence (P04839 whole entry, looked up): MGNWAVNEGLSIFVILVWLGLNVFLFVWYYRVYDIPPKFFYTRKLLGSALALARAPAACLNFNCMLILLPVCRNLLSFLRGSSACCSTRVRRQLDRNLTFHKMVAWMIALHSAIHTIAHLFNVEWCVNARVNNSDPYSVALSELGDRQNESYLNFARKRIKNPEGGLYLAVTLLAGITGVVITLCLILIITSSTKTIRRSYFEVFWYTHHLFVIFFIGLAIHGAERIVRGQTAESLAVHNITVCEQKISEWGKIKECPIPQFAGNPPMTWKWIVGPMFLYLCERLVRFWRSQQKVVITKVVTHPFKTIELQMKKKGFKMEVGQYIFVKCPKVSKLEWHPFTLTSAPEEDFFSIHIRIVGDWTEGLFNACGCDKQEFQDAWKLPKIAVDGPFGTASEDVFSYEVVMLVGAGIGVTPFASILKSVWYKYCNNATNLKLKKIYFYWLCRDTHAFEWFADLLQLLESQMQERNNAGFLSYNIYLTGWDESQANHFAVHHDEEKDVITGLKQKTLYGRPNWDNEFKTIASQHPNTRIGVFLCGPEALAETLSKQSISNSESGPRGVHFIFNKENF

With `Cc1ccc(S(=O)(=O)N[C@H]2COC(=O)[C@@H](Cc3ccccc3)NC(=O)[C@@H](C)COC(=O)CC=C[C@@H]2C)cc1`, the z-score is -0.193 (inactive) and 0.569 (inactive) in assay [1]; 0.649 (inactive) and 1.51 (inactive) in assay [3]; 0.237 (inactive) and 0.491 (inactive) in assay [4]; 0.377 (inactive) and 1.9 (inactive) in [5]; 0.252 (inactive) and 0.148 (inactive) in [6]; 0.0356 and 0.201 in assay [7]. The z-score in assay [8] was -0.34 (inactive) and 0.252 (inactive); in assay [9], -0.302 (inactive) and -0.127 (inactive); in [10], 0.189 and 0.00698. Also, the composite z-score in [2] is -0.232 and -0.0645.
On to `C=CCN(CCCCC)C(=O)C1N(c2c(Cl)cccc2CO)C(=O)C2C(C(=O)O)C3C=CC21O3` (stereo not given), for which the z-score in [1] was -0.281 (inactive) and -0.118 (inactive); in assay [3], 1.02 (inactive) and 0.766 (inactive); in [4], 0.078 (inactive) and 0.573 (inactive); in [5], 0.418 (inactive) and 0.0852 (inactive); in assay [6], 0.188 (inactive) and -0.058 (inactive); in assay [7], 0.0308 and 0.765. Also, the z-score was 0.871 (inactive) and 0.757 (inactive) in [8]; -1.02 (inactive) and -1.22 (inactive) in [9]; -0.554 and -0.2 in assay [10]. For the same compound, the composite z-score in assay [2] was -0.313 and 0.0547.
For the compound `CC(C)CCN1CCc2nc(-c3ccccc3)c3c(c2C1)CO[C@@H](C)C3`, the z-score in [1] was 0.842 (inactive); in [3], 0.253 (inactive); in [4], 0.145 (inactive); in assay [5], -0.895 (inactive); in assay [6] it was 0.0992 (inactive); in assay [7] it was -0.768. The z-score in assay [8] is 1.12 (inactive); in assay [9], 0.461 (inactive); in [10], 0.427. In assay [2], this compound showed a composite z-score of 0.173.
With `CO[C@H]1COC(=O)CC=C[C@@H](C)COC(=O)[C@H](CCSC)NC(=O)CC=C[C@@H]1C`, the z-score was -0.949 (inactive) and -0.0368 (inactive) in assay [1]; -0.304 (inactive) and 0.171 (inactive) in [3]; -0.237 (inactive) and 0.588 (inactive) in [4]; -0.425 (inactive) and -0.189 (inactive) in assay [5]; 0.256 (inactive) and -0.0409 (inactive) in assay [6]; 0.676 and 0.163 in assay [7]. Besides, the z-score in assay [8] is 1.07 (inactive) and -1.99 (inactive); in assay [9], -0.824 (inactive) and 0.413 (inactive); in assay [10] it was -0.812 and -0.479. Besides, in assay [2], the composite z-score was -0.188 and 0.32.
For the compound `C=C[C@H](OC)[C@@H](O)c1ccc(OCCO)cc1`, the z-score in assay [1] was -0.389 (inactive) and 0.805 (inactive); in assay [3], 0.749 (inactive) and 0.142 (inactive); in assay [4], 0.305 (inactive) and 0.0012 (inactive); in assay [5], -0.442 (inactive) and -0.321 (inactive); in [6], 0.0568 (inactive) and 0.352 (inactive); in assay [7], 0.136 and 0.135. Also, the z-score in assay [8] was 0.844 (inactive) and -0.354 (inactive); in assay [9], -1.32 (inactive) and -0.339 (inactive); in assay [10] it was -0.372 and 0.317. Moreover, in assay [2], the composite z-score is -0.328 and -0.147.
Consider `C=C[C@@H](OC)[C@H](O)c1ccc(O)c(F)c1`, for which the z-score is 0.0737 (inactive) and 1.88 (inactive) in assay [1]; 0.268 (inactive) and -0.347 (inactive) in [3]; -0.132 (inactive) and -0.266 (inactive) in assay [4]; -0.387 (inactive) and -0.924 (inactive) in assay [5]; 0.426 (inactive) and -1.02 (inactive) in assay [6]; -0.422 and 1.68 in assay [7]. Further, the z-score is 0.203 (inactive) and -0.689 (inactive) in assay [8]; -1.69 (inactive) and -0.842 (inactive) in assay [9]; -1.64 and -1.95 in [10]. The composite z-score in assay [2] was -0.284 and -0.196.
Regarding `C[C@@H]1CC[C@@H](C(=O)O)N[C@H]1c1ccc(-c2ccco2)cc1`, the z-score in assay [1] was -0.601 (inactive); in assay [3], 0.732 (inactive); in assay [4], 1.2 (inactive); in [5], 0.871 (inactive); in assay [6], 0.883 (inactive); in assay [7], -0.282. The z-score in assay [8] was -0.71 (inactive); in [9], 0.156 (inactive); in assay [10], 0.798. In addition, the composite z-score in assay [2] was determined as 0.0721.
For the compound `CC(CO)N1C(=O)[C@@H]2C3C(=O)OCCC=C[C@H]3OC23C=CCN(C(C)(C)C)C(=O)[C@@H]13` (stereo not given in full), the z-score in [1] was -0.745 (inactive) and -0.506 (inactive); in assay [3], 0.901 (inactive) and 1.86 (inactive); in assay [4], -0.27 (inactive) and 0.449 (inactive); in [5], 1.02 (inactive) and 0.409 (inactive); in assay [6] it was 0.406 (inactive) and 0.112 (inactive); in [7] it was 1.11 and -0.113. The z-score in assay [8] was 0.793 (inactive) and 1.49 (inactive); in assay [9] it was 0.0644 (inactive) and 0.425 (inactive); in assay [10], 1.96 and 2.84. Moreover, the composite z-score in [2] is -0.224 and 0.227.
Regarding `COC(=O)C1=C(C)N(Cc2ccccc2)C2=C(C(C)=O)C[C@@](O)(C(=O)OC)C(=O)N2[C@@H]1c1ccccc1`, the z-score was 0.125 (inactive) and -0.635 (inactive) in assay [1]; 0.0793 (inactive) and -0.0501 (inactive) in assay [3]; -1.13 (inactive) and -0.742 (inactive) in [4]; 0.0531 (inactive) and -0.0986 (inactive) in [5]; -1.62 (inactive) and -0.838 (inactive) in [6]; 0.268 and 2.46 in [7]. Besides, the z-score is 0.627 (inactive) and 0.462 (inactive) in assay [8]; 0.993 (inactive) and 0.524 (inactive) in assay [9]; 1 and 1.04 in [10]. In assay [2], the composite z-score is -0.147 and 0.0732.
